# Measured values: PubChem BioAssay AID485313 (National Center for Advancing Translational Sciences (NCATS), 2010)
# The campaign covered roughly 320,000 compounds. About 7,600 (2.4%) were called active. About 3% were inconclusive and are not listed. Only a selection was taken, and actives are over-represented in it overall. Unmarked numbers belong to inactive results. The call rests on the fitted dose curve; in most records, active means well fitted activation curve with a large enough effect; inconclusive means small, poorly fitted or top-dose-only effect; inactive means no such curve, though single readings can be large or run the other way.
# Experiment: qHTS Assay for NPC1 Promoter Activators; further: nearly all actives have a fitted effect of over 60% in size;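 on activation: reporter is driven by a mutant NPC1 promoter; % of control where 0% means no effect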
# Details: Huh7 NPC1 promoter luciferase reporter, 24 h; series mostly up to 9.22 µM; activation: at the top concentration
# Summary of the method: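 Quantitative HTS used a cell-based reporter: Huh7 cells stably bearing the NPC1 promoter upstream of luciferase were treated with compounds for 24 h, and promoter activation was read as luminescence.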
# Potency means the concentration at half of the fitted maximal effect.
Compound,activation,Potency
CCOc1ncccc1C(=O)OCC(=O)c1c[nH]c2ccccc12,11.7%,–
CC(C)c1ccc(NC(=O)COC(=O)c2ccc(CN3CCCC3=O)cc2)cc1,1.59%,–
Cc1ccc(S(=O)(=O)N(C)CC(=O)NCC(c2ccc(F)cc2)N2CCOCC2)cc1 (stereo not given),-9.26%,–
COC(=O)CSc1nc(C)c2ccc(OC)cc2n1,-0.564%,–
COc1ccc(-c2c(-c3cc(OC)cc(OC)c3)n(C)c3ccc(-c4ccn[nH]4)cc23)cc1,-5.11%,–
CCOc1nnc(C)c2c(C)n(-c3cccc(Cl)c3)nc12,0.78%,–
COc1ccccc1N1CCN(C(=O)C2Cc3ccccc3CN2C(=O)c2ccco2)CC1 (stereo not given),-3.03%,–
O=C(NCCCNC(=O)c1ccccc1Cl)c1cnccn1,-0.803%,–
Cc1cc(F)ccc1S(=O)(=O)Nc1ccc(C(=O)N(C)Cc2ccco2)cc1,-7.8%,–
C=CCn1c(C)cc(C2=NNC(=NCC)SC2)c1C,-28.2%,–
c1ccc(Nc2nc(-c3ccncc3)cs2)nc1,–,2.24 µM (active)
Cc1cc(C)c(C#N)c(SCC(=O)N(CC(C)C)C2CCS(=O)(=O)C2)n1 (stereo not given),-2.59%,–
Cc1ccc(OCc2nc3ccccc3n2C)cc1,–,3.55 µM (active)
CSc1nnc2ccc(-c3ccc(C)cc3)nn12,-3.85%,–
CCc1noc(C)c1C(=O)Nc1nc2ccc(OC)cc2s1,0.745%,–
COc1ccc(/C=N/NC(=O)Nc2ccc3nsnc3c2)c(OC)c1,-0.0419%,–
Cc1ccnc(N2C(=O)c3ccc([N+](=O)[O-])cc3C2=O)c1,-0.192%,–
O=C(NC(Nc1nc2ccc([N+](=O)[O-])cc2s1)(C(F)(F)F)C(F)(F)F)c1ccccc1,-37.5%,–
CN(C)S(=O)(=O)c1ccc2oc(SCC(=O)Nc3ccccc3F)nc2c1,–,3.16 µM (active)
C/C(=N\NC(=O)c1ccc(NS(=O)(=O)c2cccs2)cc1)c1ccc2ccccc2c1,-5.94%,–
Cc1csc(=O)n1CCC(=O)OCC(=O)NNC(=O)c1ccc(Br)cc1,-1.37%,–
COc1ccc(C(=O)N2CCN(c3ccc(C(C)=O)cc3F)CC2)cc1S(=O)(=O)NC1CC1,11.8%,–
Cc1ccc(Cl)cc1NC(=O)c1ccccn1,-2.16%,–
O=[N+]([O-])c1ccc(NC(=S)N2CCN(c3ccccn3)CC2)cc1,4.02%,–
Cc1cccc(-n2cnc(C(=O)Nc3cccnc3)c2)n1,–,2.82 µM (active)
CCCCOc1ccc(-c2nnc(-c3ccco3)o2)cc1,–,1.58 µM (active)
O=C(Nc1ccccc1F)c1ccc2c(c1)OCO2,–,3.98 µM (active)
Cc1ccc(NC(=O)c2cccc(S(=O)(=O)N3CCCc4ccccc43)c2)nc1,-4.1%,–

Compound,activation,Potency
COc1ccc(Cl)cc1NC(=O)CN(C)C(=O)c1cc(-c2cccs2)nn1-c1ccccc1,0.628%,–
C/C(=N\NC(=O)c1cccnc1)c1ccc(-c2ccccc2)cc1,2.31%,–
Cc1cc(/C=C2/NC(=O)NC2=O)c(C)n1-c1cccnc1,1.57%,–
Brc1ccc(-c2csc(N/N=C/c3ccc4c(c3)OCO4)n2)cc1,6.54%,–
CC(=O)Nc1ccc(NC(=O)COc2ccc(-c3ccccc3)cc2)cc1,4.85%,–
COc1ccc2c(c1OC)C(=O)c1ccccc1C2=O,–,2.82 µM (active)
COc1ccc(CNC(=O)c2cc(=O)c3c(C)cc(C)cc3o2)cc1,1.79%,–
Nc1ccc2nn(-c3ccc(Cl)cc3)nc2c1,–,0.447 µM (active)
CCOc1ccc(S(=O)(=O)N2CCCCC2)cc1NC(=O)CN1CCCC1c1cccs1 (stereo not given),-18.7%,–
COc1ccc(-c2nnc(SCC(=O)c3cccs3)o2)c(OC)c1,–,2.24 µM (active)
Cc1ccc(C(=O)OCC(=O)Nc2ccc(Cl)cn2)cc1S(=O)(=O)N1CCOCC1,-2.74%,–
Cc1ccc(/C=C/C(=O)OCC(=O)NCc2ccc(Cl)cc2)o1,-3.5%,–
CCOc1ccc(NC(=O)CN(C)C(=O)Cn2c(=O)cnc3ccccc32)cc1OCC,-0.76%,–
COc1ccc2oc(=O)c(C(=O)N3CCCC3)cc2c1,-0.759%,–
CCOC(=O)c1cc2ccccc2n1CC(=O)c1ccccc1,-2.8%,–
CSCCC(NC(=O)c1ccco1)C(=O)NCCc1ccc(F)cc1 (stereo not given),0.568%,–
CS(=O)(=O)c1ccc2nc(NC(=O)C3CCCCC3)sc2c1,10.5%,–
Cn1c2cc(B(O)O)sc2c2cnn(Cc3ccccc3F)c(=O)c21,-9.76%,–
CCOC(=O)c1cc2c(nc1NC(=S)Nc1ccccc1)CC(C)(CC)OC2 (stereo not given),0.619%,–
COc1ccc(/C=N/Nc2nc(-c3ccc(C)cc3)c(C#N)c(=O)[nH]2)cc1,-2.06%,–
Brc1ccccc1C1N=C(c2ccccc2)NO1 (stereo not given),–,3.98 µM (active)
CCCCC/C=C/C1=CC(=O)C[C@H](c2ccc(Cl)cc2)C1,-8.4%,–
CCn1ccnc1CN(C)C(=O)c1cc(COc2ccc(-n3cncn3)cc2)on1,3.54%,–
COc1ccc(CCNC(=O)CSc2nnc(CNC(=O)c3cccs3)o2)cc1OC,3.82%,–
COc1ccc(N=C(C)c2sc3ccccc3c2O)cc1,–,0.708 µM (active)
C=CCSc1ccc(S(=O)(=O)N2CCN(C)CC2)cn1,1.46%,–
COCc1nnc(NC(=O)c2ccc3c(c2)OCO3)s1,–,2.82 µM (active)
